Screens: PubChem BioAssay, The Scripps Research Institute Molecular Screening Center
Sampled rows, rich in hits. Any-hit rate of the full collection: about 4.6%.
hcDAF-12 act: activators of H. contortus DAF-12 nuclear receptor | 370,000 compounds, 1.4% hits | HEK293 hcDAF-12 lit1-tk-luc reporter, luminescence; 0% DMSO, 100% Δ7-dafachronic acid | activation, % at 6.8 µM | AID 652067;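 active means activation above the mean of all tested compounds plus 3 SD, cut at about 5.5% in these data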;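 further: 100% = response to 3 µM Δ7-dafachronic acid high control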
DAX1 inh-1: blocks DAX1 repression of SF-1 activated StAR promoter; inhibition, % at 6.8 µM; 370,000 compounds, 1.1% hits; HEK293T StAR-luciferase reporter, SF-1/DAX-1 repression relief; AID 652010;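 active means inhibition above the mean over all tested compounds plus 3 SD, cut at about 3.6% in these data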;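 further: 0% = DAX-1 cells with DMSO and 100% = cells lacking DAX-1 with DMSO; higher inhibition means more luminescence from relief of DAX-1 repression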
ssDAF12 agonist: activates DAF-12 receptor from parasite S. stercoralis; HEK293 ssDAF-12/GRIP1 lit1-tk-luc reporter, luminescence; % of 3 µM dafachronic acid response; 370,000 compounds, 1% hits; activation, % at 6.8 µM;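 active means activation above the mean over all tested compounds plus 3 SD, cut at about 0.9% in these data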;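 further: 0% = DMSO-only wells and 100% = 3 µM delta7-dafachronic acid wells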
hgDAF12 agonist: hgDAF-12 agonism, primary luciferase screen; activation, % at 6.8 µM; HEK293 GAL4-hgDAF12 UAS-luciferase reporter, agonist luminescence; normalized to butyrate control; 370,000 compounds, 1.8% hits;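 active means activation above a cutoff set at the mean of all screened compounds plus 3 SD, cut at about 10% in these data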;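 further: 0% = DMSO wells and 100% = sodium butyrate wells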
DAX1 inh-2: inhibitors of human orphan nuclear receptor DAX1 (NR0B1); inhibition, % at 6.75 µM; HEK293 Gal4-DAX1 luciferase reporter, luminescence; AID 504766; 340,000 compounds, 0.99% hits;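 active means inhibition above the mean over all tested compounds plus 3 SD, cut at about 4.2% in these data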;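 further: 0% = DAX1-transfected cells with DMSO and 100% = empty-vector control cells with DMSO; inhibition shows as a rise in luminescence from relieved DAX1 repression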
Wee1 stabilizer: blocks degradation of human Wee1 kinase; reporter increase, % at 5 µM; P30291; AID 1321; HeLa Luc-Wee1K328M stability, luciferase luminescence; 100% = proteasome inhibitor MG132 effect; 220,000 compounds, 1.2% hits;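 active means activation above the mean of all tested compounds plus 3 SD, set per screening run, cut at about 8.8% in these data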;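 further: cells exposed to compound for 20 h before luminescence read; 0% = DMSO alone and 100% = MG132 at 30 µM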
Target sequence (P30291 whole entry K328M): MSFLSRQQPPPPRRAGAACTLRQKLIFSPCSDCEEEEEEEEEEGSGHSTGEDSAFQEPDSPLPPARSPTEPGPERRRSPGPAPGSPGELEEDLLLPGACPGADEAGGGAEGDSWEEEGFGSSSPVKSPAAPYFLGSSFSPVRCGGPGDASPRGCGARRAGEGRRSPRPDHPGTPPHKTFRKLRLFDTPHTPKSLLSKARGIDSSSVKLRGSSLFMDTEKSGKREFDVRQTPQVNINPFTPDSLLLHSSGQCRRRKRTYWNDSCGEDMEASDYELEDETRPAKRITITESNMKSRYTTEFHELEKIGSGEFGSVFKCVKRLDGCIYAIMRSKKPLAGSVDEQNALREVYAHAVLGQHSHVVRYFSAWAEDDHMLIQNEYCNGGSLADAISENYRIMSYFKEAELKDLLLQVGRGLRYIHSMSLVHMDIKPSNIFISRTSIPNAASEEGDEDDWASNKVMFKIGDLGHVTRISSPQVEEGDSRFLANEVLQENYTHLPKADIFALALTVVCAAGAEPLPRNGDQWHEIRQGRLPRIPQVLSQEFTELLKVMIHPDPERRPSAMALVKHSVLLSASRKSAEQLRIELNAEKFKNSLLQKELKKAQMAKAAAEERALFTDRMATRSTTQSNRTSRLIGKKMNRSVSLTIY
Wee1 stab conf: confirmation of human Wee1 degradation inhibitors | AID 1410 | 1,100 compounds, 4% hits | HeLa Luc-Wee1K328M degradation, luminescence; vehicle 0%, proteasome-blocked wells 100% | activation, % at 5 µM | shares compounds with Wee1 stabilizer; in the data active means activation above about 8.9%
An asterisk follows results filed as active; . = no result shown.

SMILES | hcDAF-12 act | DAX1 inh-1 | ssDAF12 agonist | hgDAF12 agonist | DAX1 inh-2 | Wee1 stabilizer | Wee1 stab conf
COCCNC(=O)CCC(=O)NNc1nc2ccccc2c2nc(C)nn12 | -1 | 0 | -1 | 0 | 0 | 0 | .
COc1cc(/C=N/NC(=O)c2cc(-c3cccs3)nc3ccccc23)ccc1O | 1 | -1 | -2 | -1 | -1 | 12* | 8
COc1ccccc1N1CCN(/N=C/C=C\c2ccco2)CC1 | 5 | 4.1* | 0 | 10 | 1 | 24* | 2
CC1CCCN(CC(O)COc2ccc(S(=O)(=O)N3CCCC3)cc2[N+](=O)[O-])C1 (configuration not stated) | 0 | -1 | -1 | 0 | 0 | . | .
CCc1ccc2c(c1)NC(=O)C2(C)Cc1ccccc1OC (configuration not stated) | -2 | 0 | -2 | -4 | . | . | .
S=C(NCc1ccco1)Nc1ccc(Oc2ccccc2)cc1 | -1 | 0 | -1 | 2 | -1 | 11* | -1
Cc1nc2sc(C(=O)NCc3ccncc3)c(N)c2c(C)c1Cl | -2 | 1 | -1 | 2 | . | . | .
CC(C)(C)NC(=O)CN(Cc1cccs1)C(=O)CNS(=O)(=O)c1ccc(F)cc1 | -2 | 0 | -1 | -3 | -1 | -2 | .
Cn1c(C(=O)O)cc2c(=O)n3ccccc3nc21 | -2 | 0 | -1 | 0 | 1 | 0 | .
Cc1ccc(OCC(=O)N/N=C2/SCC(=O)N2Cc2ccco2)cc1 | -2 | 1 | -1 | 0 | 6.9* | 12* | 2
CN(CCO)CC(O)CN(c1ccccc1)c1ccccc1 (configuration not stated) | -3 | 1 | -1 | -1 | 0 | -1 | .
CC1CC(C)CN(C(=O)c2ccc3c(c2)N(Cc2ccccc2)CCS3)C1 (configuration not stated) | . | . | . | . | -2 | 13* | 0
C#CCOCCOCCOCCNc1nc(N2CCN(C(=O)[C@H](CCC(=O)O)n3cc(C(N)CC(C)C)nn3)CC2)nc(N2CCN(C(=O)[C@H](CCC(=O)O)n3cc(C(N)CC(C)C)nn3)CC2)n1 (some centres not stated) | . | . | . | . | 1 | 12* | -2
CCOC(=O)C1(Cc2cccc(OC)c2)CCN(CC2CC=CCC2)CC1 (configuration not stated) | -1 | 0 | -1 | -2 | -1 | 12* | 1
C(=Nc1ccc(N2CCOCC2)cc1)c1c[nH]c2ccccc12 | 3 | -1 | -1 | 2 | 1 | 1 | .
COc1cccc(-c2cccc3c2NC(=O)C3(C)Cc2ccccc2F)c1 (configuration not stated) | 0 | 1 | -1 | -3 | . | . | .
O=[N+]([O-])/C=C\c1ccc(N2CCCC2)c(F)c1 | . | . | . | . | -1 | 16* | 0
OCCCCCCNc1ccc(CCO)cc1 | 2 | -3 | -2 | -1 | . | . | .
Cc1csc(=O)n1CCC(=O)OCC(=O)NNC(=O)c1ccc(Cl)cc1 | 0 | -1 | -1 | 6 | 1 | . | .
Cc1cccc(NC(=O)c2ccc(NCC3CCCO3)c([N+](=O)[O-])c2)n1 (configuration not stated) | 0 | 1 | -1 | 7 | 0 | 11* | 5
CN(CC(O)COc1ccccc1F)C1CCCCC1 (configuration not stated) | -1 | -1 | 0 | -4 | 0 | 11* | 1
CC(=O)NS(=O)(=O)c1ccc(NC(=O)CSc2ccc(Cl)cc2)cc1 | 1 | 0 | 1 | 0 | . | 13* | 1
COC(=O)c1ccc(NC(=O)CSc2ccccn2)cc1 | 1 | 1 | -2 | 1 | -2 | 15* | 0
COCc1nnc(NC(=O)CCc2ccc(OC)cc2)s1 | -2 | 0 | -2 | 0 | -1 | . | .
O=c1[nH]nc(Cc2ccc(Cl)cc2)c2ccccc12 | -2 | 0 | -1 | 0 | -1 | 1 | .
SMILES | hcDAF-12 act | DAX1 inh-1 | ssDAF12 agonist | hgDAF12 agonist | DAX1 inh-2 | Wee1 stabilizer | Wee1 stab conf
O=C1CSC(c2ccccn2)N1c1ccccc1F (configuration not stated) | -1 | 0 | -2 | 0 | 2 | 2 | .
Cc1ccc(NC(=O)C2SC(=Nc3ccccc3)C(C(=O)Nc3ccc(Cl)cc3)=C2N)cc1 (configuration not stated) | . | . | . | . | 1 | -3 | .
CC(=O)c1sc(NC(=O)c2ccccc2F)nc1-c1ccccc1 | 1 | 2 | 0 | 10 | 2 | 14* | 2
O=[N+]([O-])c1ccc(/C=C/c2ccncc2)cc1 | -1 | 0 | -2 | 0 | 0 | 18* | -1
Cc1ccc(C)c(C(=O)NC(C)CCc2ccccc2)c1 (configuration not stated) | -1 | 0 | -1 | -4 | 1 | 16* | -4
CC(C)CCNC(=O)c1cc(-c2ccncc2)nc2ccc(S(=O)(=O)N3CCOCC3)cc12 | -2 | 0 | -1 | 0 | 0 | 11* | 1
COc1ccccc1CN[C@@H]1CC[C@@]23CCCN2C(=O)CCC[C@H]3C1 | 2 | . | -1 | 4 | . | . | .
Cc1ccc(Oc2ccc(OCC(=O)NC(CC(C)C)C(=O)O)cc2)cc1 (configuration not stated) | -1 | 0 | -2 | -2 | 1 | 14* | 2
CCCCN1CC(N(C)CCN(C)C)CS1(=O)=O (configuration not stated) | 0 | 0 | -1 | -2 | . | . | .
C=CCn1c(SCC(=O)Nc2ccc(Br)cc2)nc(O)cc1=O | -1 | -2 | -1 | -2 | 0 | . | .
Cc1ccc(C(=O)NC2=NCCS2)cc1 | 3 | 3 | 0 | 9 | . | 16* | -3
CSCCC(NS(=O)(=O)c1ccc2ccccc2c1)C(=O)OCC(=O)c1ccc(C(C)C)cc1 (configuration not stated) | 0 | 0 | -1 | 2 | -3 | 11* | -3
BrC(/C=N/N1CCN(Cc2ccccc2)CC1)=C/c1ccccc1 | -1 | 0 | -2 | 0 | 0 | 23* | 2
CSc1ccc(/C=N/n2c(Cc3ccc(Br)cc3)n[nH]c2=S)cc1 | 0 | 1 | -1 | 3 | 0 | 11* | 6
COc1ccc(C(C)=O)cc1CSCCC#N | 1 | 0 | -1 | -1 | 0 | 14* | 0
Cc1ccc(-n2cccn2)c(CN2CCC(CO)(CCc3ccccc3)CC2)c1 | 0 | 0 | -1 | 3 | 1 | 18* | -1
O=C1CCc2cc(S(=O)(=O)NC(Cc3ccccc3)C(=O)NC3CCCCC3)ccc2N1 (configuration not stated) | -1 | -1 | -1 | 2 | 2 | 28* | 0
